Results as given in PubChem BioAssay AID492953 (The Scripps Research Institute Molecular Screening Center, 2010).
Among all 340,000 compounds or so, about 4,200 (1.2%) were called active.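 The calls were made as follows: active = inhibition above the mean of all tested compounds plus 3 SD (cut at about 24% in these data); inactive = the rest.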 This excerpt belongs to a sample that is enriched for actives.

Molecular target: Platelet-activating factor acetylhydrolase IB subunit alpha2 (Homo sapiens) (UniProt P68402)
Sequence (P68402 whole entry, looked up): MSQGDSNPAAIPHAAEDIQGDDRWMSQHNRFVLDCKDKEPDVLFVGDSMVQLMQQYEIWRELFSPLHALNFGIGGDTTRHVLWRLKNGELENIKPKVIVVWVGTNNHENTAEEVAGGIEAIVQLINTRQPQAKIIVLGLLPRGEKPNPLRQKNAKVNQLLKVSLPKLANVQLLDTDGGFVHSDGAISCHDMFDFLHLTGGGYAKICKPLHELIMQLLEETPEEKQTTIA
Test: PAFAH1B2 enzyme inhibitors, primary screen, biochemical, fluorescence polarization, human (AID 492953);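 also: 0% = enzyme with DMSO and 100% = wells lacking PAFAH1B2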
Conditions: recombinant PAFAH1B2, FP-rhodamine activity probe, at 3.39 µM, stronger effect = higher value

inhibition, inactive:
CC(OC(=O)/C=C/c1ccccc1)C(=O)NC1CCCCC1C (centres undefined) 1.18%, Cc1cc(=O)oc2c3c(cc(OCC(=O)NCCC(=O)N[C@@H](C)C(=O)O)c12)OC(C)(C)CC3 2.72%, COc1cc2c(cc1OC)C(Cc1cc(OC)c(OC)cc1[N+](=O)[O-])=NCC2 0.33%, CCOC(=O)/C(C#N)=C/c1cn(CCC(=O)O)nc1-c1ccc(Br)cc1 2.11%, COc1ccccc1N1CCN(C(=O)c2ccc(Cl)c(S(=O)(=O)N3CCCC3)c2)CC1 2.58%, CCCSc1nsc(N)n1 3.46%, COc1ccc(C2(CNC(=O)C(c3ccccc3)c3ccccc3)CCOCC2)cc1OC -0.88%, O=C(/C=C/c1ccc(Cl)cc1)N1CCN(c2ccccc2[N+](=O)[O-])CC1 -2.36%, ONC(=Nc1ccc(Cl)cc1)c1ccccc1Cl 15%, O=C(C1CCN(CC2CCCCC2)CC1)N1CCCC1 0.2%, Nc1cc(OC(=O)c2ccccc2Br)nn1S(=O)(=O)c1ccccc1 -1.3%, O=C(Nc1ccc2ccccc2c1[N+](=O)[O-])c1ccccc1 5.08%, O=C(Cc1ccccc1)Nc1cccc(NC(=O)c2ccccc2)c1 3.28%, O=C(Nc1ccccc1)Oc1cccc2cccnc12 3.18%, O=C(COc1ccccc1Cl)Nc1ccccc1C(=O)NC1CC1 0.96%, O=C(CN1CCSCC1)N/N=C/c1ccc(F)cc1 -6.64%, Cc1ccnc(SCC(=O)Nc2cccc(S(=O)(=O)N3CCOCC3)c2)n1 1.16%, O=C(NCCc1ccccn1)c1nc(Cn2cc([N+](=O)[O-])cn2)no1 -4.12%, COc1ccc(CCNS(=O)(=O)c2cn(C)nc2C)cc1 2.66%, CC(NC(=O)Nc1cccc([N+](=O)[O-])c1)c1ccc2c(c1)OCO2 (centres undefined) 0.41%, CCc1cccc(CC)c1NC(=O)COc1ccccc1C(=O)c1cc(C#N)c(=O)n(C2CCCCC2)c1 2.15%, O=C(OC12CC3CC(CC(C3)C1)C2)c1ccc(NCc2cc(O)ccc2O)cc1 3.5%, CN(CCCNC(=O)CN1C(=O)CC(C)(C)S(=O)(=O)c2ccccc21)C1CCCCC1 5.24%, CCO/N=C(/C)c1c(O)cc(-c2ccccc2)n(-c2ccccc2)c1=O 7.22%, CCCCNC(=O)N(O)C1N(/N=C/c2ccccc2O)C(=S)SC1(C)C (centres undefined) 4.39%, CC1CN(Cc2ccco2)C(=S)N(c2ccccc2)C1=O (centres undefined) 5.61%, CC(C)C(=O)Nc1cccc(NC(=S)NC(=O)C(c2ccccc2)c2ccccc2)c1 -2.74%, Cc1cccc(NS(=O)(=O)c2ccc([N+](=O)[O-])cc2)n1 1.97%, O=C(c1ccc(Cl)c(S(=O)(=O)N2CCCCC2)c1)N1CCCCCC1 -0.08%, CCc1nnc(NC(=O)c2nc3nccc(C)n3n2)s1 7.37%, CCc1ccc(NC(=O)CN2C(=O)CSC2=O)cc1 4.64%, CC1CCC(NC(=O)CNC(=O)c2ccc3ccccc3c2)CC1 (centres undefined) 7.58%, Cc1ccc(S(=O)(=O)CCC(=O)OCC(=O)NCCc2ccc(S(N)(=O)=O)cc2)cc1 -1.78%, COC(=O)[C@@H]1C[C@H]2CC[C@H](O)C[C@H]2N1Cc1ccc(N2CCN(C)CC2)cc1 -3.13%, Cc1ccc2c(O)c(Cc3ccccc3)c(=O)[nH]c2n1 0.81%, O=C(OCC(=O)N1CCN(C(=O)c2ccco2)CC1)c1ccc(Cl)c(Cl)c1 2.92%, COc1ccc(/C(C)=N/N2CCOCC2)c(O)c1 3.71%, Cc1ccc(NS(=O)(=O)c2ccc3c(c2)n(C)c(=O)c(=O)n3C)c(C)c1 0.65%, COc1cccc(C=CC(=O)C=CC=Cc2ccccc2)c1 -1.3%, CCOC(=O)c1[nH]c(C)c(C(=O)OCC(=O)N2c3ccccc3CC2C)c1C (centres undefined) 3.77%, O=[N+]([O-])c1ccc(NCCCO)c(C(F)(F)F)c1 6.89%, Cc1ccc(CCN2CC(C(=O)NCCc3ccccc3)CC2=O)cc1 (centres undefined) 7.51%, NNC(=O)CSc1nnc(-c2ccccc2)n1-c1ccccc1 17.7%, CN(CCOc1ccccc1)Cc1nc2cc(Cl)ccc2c(=O)[nH]1 -0.52%, CCOC(=O)c1cccc(NC(=O)CCn2nnc3ccccc32)c1 1.37%, O=C(Oc1ccc2c(c1)CCC2)N1CCOCC1 2.56%, C/C(=N\NC(=O)Cc1ccccc1[N+](=O)[O-])c1cccnc1 4.87%, O=C(CNC(=O)Cc1ccccc1)N=Nc1c(O)[nH]c2ccc(Br)cc12 -1.85%

inhibition, active:
O=c1[nH]c(CCl)nc2cc(-c3ccc(Cl)cc3)sc12 43.4%, CC(C)(C)NC(=O)c1cccc(NC(=O)Cc2ccc(Br)cc2)c1 28.1%, CC(C)CC(=O)Nc1nnc(S(=O)(=O)N(C)c2ccc(Cl)cc2)s1 26.6%, O=C(COc1ccc(Cl)cc1)NCCC1=CCCCC1 27.5%, CCN(CC)CCCC(C)n1c2nc(=O)[nH]c(=O)c-2nc2cc(Cl)ccc21 (centres undefined) 26%, Cc1ccc(SCC(=O)Nc2ncc(C)s2)cc1 26.1%, Nc1nc(SC23CC4CC(CC(C4)C2)C3)ns1 25.4%, CCCCCCCCCCCC(=O)O 30.2%, COc1cccc2c1C(=O)c1c(O)c3c(c(O)c1C2=O)CC(O)(C(C)=NNC(=O)c1ccc(Cl)c(Cl)c1)CC3OC1CC(N)C(O)C(C)O1 (centres undefined) 52.5%, Fc1ccc(/C=N/Nc2nc(-c3cccnc3)nc3ccccc23)cc1 25.3%, COc1ccccc1C(=O)NCC(=O)NCCSc1ccc(Br)cc1 27.3%
